From PubChem BioAssay (NCATS)
Records with an inconclusive call do not appear. Unmarked numbers belong to inactive results. The call rests on the fitted dose curve; in most records, active means well fitted activation curve with a large enough effect; inconclusive means small, poorly fitted or top-dose-only effect; inactive means flat fitted curve, though single readings scatter.

Test: Primary redox qHTS assay for identification of artifact compounds. (AID 1845223);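 further: 0% = DMSO and 100% = reference compound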
Settings: Amplex Red/HRP redox cycling with DTT, fluorescence; series mostly up to 53.8 µM; redox activity (% of DA3003): at the top concentration
Summary of the method: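 Amplex Red (25 uM) and HRP (250 mU/mL) in HBSS, with compounds for 15 min, then 250 uM DTT for 30 min, room temperature, dark. Fluorescence 525/598 nm read; normalized to DMSO and 10 uM DA3003; Hill fit.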

SMILES	redox activity (% of DA3003)
COC(=O)c1cc(CN2CCN(C(=N)N)CC2)cc(C(=O)N2CCN(C(=O)c3ccc(C(=N)N)cc3)CC2)c1	1.88%
NC(Cc1c[nH]c2ccccc12)C(=O)NC(CCC(=O)O)C(=O)O (stereo not drawn)	-3.22%
Cn1c(=O)c2nc(/C=C/c3cccc(Cl)c3)n(C)c2n(C)c1=O	0.239% [at 114 µM]
Clc1ccc2c(c1)C1=NCCN1c1c(-c3noc(C4CC4)n3)ncn1-2	-5.33%
CC1(C)OC(=O)C(OCC2CC2)=C1c1ccc(S(C)(=O)=O)cc1	-0.681%
CC(=O)NC(C(=O)OC1CCC(C)(C)C2CC=C3C(=O)OCC3(O)C12C)C(C)C (stereo not drawn)	8.34% [at 25.6 µM]
COc1cc(C2c3cc(O)c(OC)cc3CC(CO)C2CO)ccc1O (stereo not drawn)	-8.94%
COc1cc(/C=C/C(=O)OC2[C@H](O)CC(O)(C(=O)O)C[C@H]2O)ccc1O (stereo partly drawn)	-0.269%
C=C1CCC(OC(C)=O)C2(C)CC3(O)OC(=O)C(C)=C3CC12 (stereo not drawn)	-6.9%
Cc1ncc([N+](=O)[O-])n1CC(O)CN1CCOCC1 (stereo not drawn)	-1.33%
CC(C)(O)CNc1nc(Nc2ccnc(C(F)(F)F)c2)nc(-c2cccc(C(F)(F)F)n2)n1	4.9% [at 25.6 µM]
COC(=O)c1ccc(O[C@@H]2O[C@H](CO)[C@@H](O)[C@H](O)[C@H]2O)c(OC)c1	-10.3%
C#Cc1cnc2[nH]c(=O)n(C(CC)CC)c2n1	-0.565%
CC1CCC2(O1)C(C)(C)CC(O[C@@H]1O[C@H](CO[C@@H]3OC[C@](O)(CO)[C@H]3O)[C@@H](O)[C@H](O)[C@H]1O)CC2(C)O (stereo partly drawn)	-0.224% [at 25.6 µM]
C=C1CC2C3(C)C(O)CC(=O)C(C)(C)C3C(OC(C)=O)C(OC(C)=O)C2(C)C2C(=O)OC(C)(C(=O)OC)C(=O)C12C (stereo not drawn)	-2.49% [at 25.6 µM]
CC1(C)NC2N(C1=O)c1ccccc1C2(O)CC(C(=O)O)n1cnc2ccccc2c1=O (stereo not drawn)	-4.35% [at 25.6 µM]
COc1cc(CCc2ccccc2)c(C(=O)O)c2c1CC(C(C)(C)O)O2 (stereo not drawn)	10.9%
CCC(NC(=O)CC(NC(=O)C(CO)NC(=O)C(CC)NC(=O)c1ccc[nH]1)c1ccccc1)C(=O)O (stereo not drawn)	-16.9% [at 25.6 µM]
CC1=CC(=O)CC(C)(CO[C@@H]2O[C@H](CO)[C@@H](O)[C@H](O)[C@H]2O)C1(O)/C=C/C(C)=C/C(=O)O (stereo partly drawn)	-6.95% [at 25.6 µM]
CC1=CC(=O)C2C(C)(C)CCCC2(C)C12CCC1(COC(=O)C1)O2 (stereo not drawn)	-11.2%
CN1C(=O)c2ccccc2-n2c(nc3ccccc3c2=O)/C1=C/c1ccccc1	9.71%
OCC1OC(Oc2cc(O)c3c(c2)OC(c2ccc(O)cc2)C(O)C3)C(O)C1O (stereo not drawn)	-8.7% [at 25.6 µM]
CC(=O)O[C@@]1(C)C[C@@H](O)[C@]2(O)C=CO[C@@H](O[C@@H]3O[C@H](CO)[C@@H](O)[C@H](O)[C@H]3O)[C@@H]21	-17% [at 25.6 µM]
CCOc1nc2cccc(C(=O)O)c2n1Cc1ccc(-c2ccccc2-c2noc(=O)[nH]2)cc1	-4.75%
C=C1C[C@@]23CC[C@@H]4[C@](C)(C(=O)O)CCC[C@@]4(C)C2=CC[C@H]1C3	-3.71%
COc1cc(C2Oc3c(OC)cc(/C=C/C(=O)OC[C@H]4O[C@@H](OC(C)(C)C(=O)O)[C@H](O)[C@@H](O)[C@@H]4O)cc3C2CO)ccc1O (stereo partly drawn)	-3.74% [at 25.6 µM]
CCC/C=C/C(=O)O[C@H]1CC(C)(C)CC2[C@]13[C@H](O)O[C@@]21CCC2[C@@]4(C)CC[C@H](O[C@@H]5O[C@H](C(=O)O)[C@@H](O)[C@H](O[C@@H]6O[C@H](CO)[C@H](O)[C@H](O)[C@H]6O[C@@H]6O[C@@H](C)[C@H](O)[C@@H](O)[C@H]6O[C@@H]6OC[C@](O)(CO)[C@H]6O)[C@H]5O[C@@H]5O[C@H](CO)[C@H](O)[C@H](O)[C@H]5O)C(C)(C)C4CC[C@@]2(C)[C@]1(C)C[C@H]3OC(C)=O (stereo partly drawn)	-2.32% [at 11.5 µM]
NC1CCC(N[C@@H]2C[C@H]2c2ccccc2)CC1 (stereo partly drawn)	-3.18%
